hcDAF-12 act = activates DAF-12 receptor from parasite H. contortus; HEK293 hcDAF-12 lit1-tk-luc reporter, luminescence; 0% DMSO, 100% Δ7-dafachronic acid; activation, % at 6.8 µM; 370,000 tested, 1.4% active; AID 652067;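 active = activation above the mean of all tested compounds plus 3 SD, cut at about 5.5% in these data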
hgDAF-12 ag = agonists of H. glycines DAF-12 nuclear receptor; HEK293 GAL4-hgDAF12 UAS-luciferase reporter, agonist luminescence; normalized to butyrate control; activation, % at 6.8 µM; 370,000 tested, 1.8% active;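 active = activation above a cutoff set at the mean of all screened compounds plus 3 SD, cut at about 10% in these data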
ssDAF12 agonist = activates DAF-12 receptor from parasite S. stercoralis; HEK293 ssDAF-12/GRIP1 lit1-tk-luc reporter, luminescence; % of 3 µM dafachronic acid response; activation, % at 6.8 µM; 370,000 tested, 1% active; AID 652126;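 active = activation above the mean over all tested compounds plus 3 SD, cut at about 0.9% in these data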
DAX1 inh-1 = blocks DAX1 repression of SF-1 activated StAR promoter; HEK293T StAR-luciferase reporter, SF-1/DAX-1 repression relief; inhibition, % at 6.8 µM; 370,000 tested, 1.1% active; AID 652010;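 active = inhibition above the mean over all tested compounds plus 3 SD, cut at about 3.6% in these data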;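 also: higher inhibition means more luminescence from relief of DAX-1 repression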
DAX1 inh-2 = inhibits human nuclear receptor DAX1; P51843; HEK293 Gal4-DAX1 luciferase reporter, luminescence; inhibition, % at 6.75 µM; 340,000 tested, 0.99% active; AID 504766;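 active = inhibition above the mean over all tested compounds plus 3 SD, cut at about 4.2% in these data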;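 also: inhibition shows as a rise in luminescence from relieved DAX1 repression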
Target sequence (P51843 207-470 limits assumed): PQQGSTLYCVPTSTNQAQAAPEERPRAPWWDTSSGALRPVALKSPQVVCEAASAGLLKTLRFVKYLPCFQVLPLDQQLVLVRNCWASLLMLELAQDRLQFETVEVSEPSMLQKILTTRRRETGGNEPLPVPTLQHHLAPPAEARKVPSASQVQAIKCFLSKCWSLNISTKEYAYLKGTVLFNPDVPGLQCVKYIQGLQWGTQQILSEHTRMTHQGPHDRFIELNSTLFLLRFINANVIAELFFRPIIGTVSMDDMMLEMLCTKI
Large screens that a line does not name were inactive. Shown are actives, neighbours in structure and some others; about 4.1% of the full set was active somewhere.

CC(C)c1cc(C(=O)N/N=C/c2c[nH]c3ccccc23)n[nH]1	DAX1 inh-2 4.7
c1ccc2oc(C3=NNC(=NC4CC4)SC3)cc2c1	hcDAF-12 act 6.8
O=C1NCCN1CCN1CCC(c2cn(-c3ccc(F)cc3)c3ccc(Cl)cc23)CC1	none (no result: DAX1 inh-2)
C[C@@H]1CN([C@@H](C)CO)C(=O)CCCn2nncc2CO[C@@H]1CN(C)C(=O)Nc1ccnc(N2CCOCC2)c1	DAX1 inh-2 6.2
C=CCN(CC#CC1=CCCCC1)CC1CC1	none (no result: DAX1 inh-2)
CC(Oc1ccc(C(=O)NCCc2ccccc2)cc1)C(=O)O (centres undefined)	none
COc1cccc(/C=C/C(=O)OCC(=O)Nc2ccc3c(c2)OCO3)c1	DAX1 inh-2 6.4
O=C(O)c1ccccc1C(=O)Nc1ccc(Oc2cccc(C(F)(F)F)c2)nc1	hcDAF-12 act 6.2
COc1ccc(Cl)cc1NC(=S)N1CC(C)OC(C)C1 (centres undefined)	none
Cc1ccc2c(c1)C1CS(=O)(=O)N(CCc3ccccc3)CN1C2 (centres undefined)	none (no result: DAX1 inh-2)
COc1ccc(CCC[C@H](CCC(=O)N(c2ccccc2)c2ccccc2)CCc2ccccc2)cc1	none (no result: DAX1 inh-2)
O=C(NCc1ccc(Cl)cc1)c1ccc(OCC2CCCO2)cc1 (centres undefined)	none
COc1ccc(CCNCC(O)COc2cccc(C)c2)cc1OC (centres undefined)	none (no result: DAX1 inh-2)
COc1cc(NS(=O)(=O)c2ccc(N/C=C\C(=O)c3ccc(F)cc3)cc2)nc(OC)n1	hcDAF-12 act 6.4
Cc1cccn2c(=O)c3cc(C(=O)N4CCCCC4)sc3nc12	ssDAF12 agonist 1.5
COc1cc(CN2CCC(CCC(=O)NC3CC3)CC2)cc(Cl)c1OC	DAX1 inh-2 5.2
O=C(OCC#CCSc1nnc(-c2cccc3ccccc23)o1)c1ccccc1	none (no result: DAX1 inh-1, DAX1 inh-2)
Cc1ccccc1Nc1nnc(SCC(=O)Nc2ccccc2[N+](=O)[O-])s1	none
CN(C)CCNC(=O)c1ccccc1	none
COc1ccccc1CNC(=O)COC(=O)c1cccc(-n2cnnn2)c1	none
COC(=O)C1CN(Cc2ccccc2)CCS(=O)(=O)N1Cc1cccc(Cl)c1 (centres undefined)	none (no result: DAX1 inh-2)
COCc1cc(N2CCNC[C@H]2C)ccc1N1CCS(=O)(=O)CC1	none (no result: DAX1 inh-2)
Cc1ccccc1CSc1nnc(C)n1N	none
COc1ccc(C(=O)/C=C/Nc2cccc(C)n2)cc1OC	hgDAF-12 ag 11
Cc1c(OCC(=O)N[C@H](C(=O)O)c2ccccc2)ccc2c3c(c(=O)oc12)CCCC3	DAX1 inh-2 4.3
Clc1ccc2nc(-c3ccco3)c(Cc3ccsc3)n2c1	none (no result: DAX1 inh-2)
COc1cc(/C=C2/C(=N)N3N=C(CC(=O)N4CCOCC4)SC3=NC2=O)ccc1OC(C)c1ccccc1 (centres undefined)	ssDAF12 agonist 2.2
CC1CC1C(=O)Nc1nc(-c2cccs2)c(-c2cccs2)s1 (centres undefined)	ssDAF12 agonist 2.0
Cc1cc(NC(=O)Cc2cn(C)c3ccccc23)ccc1Oc1cccnc1	none (no result: DAX1 inh-2)
CN(C)CC(O)c1ccc(C=Cc2ccc(Cl)cc2)cc1 (centres undefined)	hgDAF-12 ag 12, DAX1 inh-2 6.4
Brc1ccc(/C=C/C=N/Nc2nc3ccccc3s2)cc1	none
COP(N)(=O)C(CC(C)C)NC(=O)OCc1ccccc1 (centres undefined)	none (no result: DAX1 inh-2)
CN(C)CC(=O)N[C@H]1C[C@@H]2O[C@H](CO)CC[C@@H]2O[C@@H]1CCc1ccc(-c2ccc(F)cc2)cc1	none (no result: DAX1 inh-2)
N#Cc1ccc(Cn2ccc3ccc(-c4ccc5ccn(C(=O)C6CCC6)c5c4)cc32)cc1	none (no result: DAX1 inh-2)
Cc1ccc(S(=O)(=O)Nc2ccc(-c3nnc(SCc4ccccc4Cl)o3)cc2)cc1	none
CCN(Cc1cc(=O)[nH]c2ccccc12)C(=O)c1ccc(C)cc1	ssDAF12 agonist 1.8
Cc1c(C(=O)c2ccccc2)oc2ccc3ccccc3c12	DAX1 inh-2 6.6
COCCN(C(=O)CSc1nc2ccccc2s1)c1c(N)n(Cc2ccccc2)c(=O)[nH]c1=O	hcDAF-12 act 6.5
COc1ccc(S[C@]2(C(=O)NC(C)C)CC(=O)N[C@@H]2c2ccc(OC)cc2)cc1	none (no result: DAX1 inh-2)
Cc1ccc(N2NC(C)(c3cccs3)NC2=S)cc1 (centres undefined)	DAX1 inh-2 4.3
Cc1cccc(C2NC(=O)c3c(sc(C)c3C)N2)c1O (centres undefined)	ssDAF12 agonist 1.4
CCc1cccc(CC)c1NC(=S)NCc1nc2ccccc2[nH]1	DAX1 inh-2 5.4
O=C(O)c1cc(=O)c2cc(Cl)ccc2o1	none
CC(C)CN(CCCNC(=O)CN1C(=O)CSc2ccc(S(=O)(=O)N3CCOCC3)cc21)CC(C)C	ssDAF12 agonist 0.9
COC(=O)[C@H](CC(C)C)N1Cc2nnn(CC3CCCCC3)c2-c2cc(F)ccc2S1(=O)=O	none (no result: DAX1 inh-2)
Cc1cccc(C(=O)NC2CCCCCCC2)c1	hgDAF-12 ag 11
COc1ccc(Cl)cc1N(C(C)=O)c1nc(C)cc(C)c1C#N	hcDAF-12 act 5.9, DAX1 inh-2 5.1
CCCCn1c(N)c(N(CCOC)C(=O)CSc2ccccc2C)c(=O)[nH]c1=O	DAX1 inh-2 5.3
Cc1cc(C)n2c(SCC#N)nnc2n1	DAX1 inh-2 4.6
COC(=O)[C@]12C[C@H](CC(=O)N3CCCC3)C(=O)N(CCc3ccc(OC)c(OC)c3)C1=C[C@H](COCc1ccccc1)O[C@@H]2C	none (no result: DAX1 inh-2)
CCOc1ccc(CC(=O)C2C(=O)CC(C)(C)CC2=O)cc1OCC	DAX1 inh-2 4.4
O=C(CC1CCCC1)N1CC[C@H]2[C@H](CCCN2Cc2ccc(F)cc2)C1	none (no result: DAX1 inh-2)
O=C(CCN1C(=O)/C(=C/c2ccccc2F)SC1=S)NCCCn1ccnc1	hcDAF-12 act 6.5
O=c1[nH]nc(Cc2ccc3ccccc3n2)c2ccccc12	hcDAF-12 act 6.5, ssDAF12 agonist 1.0
CN(C)c1ccc(/C=N/Nc2cccc(C(=O)O)c2)cc1	hgDAF-12 ag 11.6
CNc1c(C(=O)O)ccc2c1C(=O)c1ccccc1C2=O	none
CCc1ccccc1NC(=O)c1ccc(NCCc2ccccc2)c([N+](=O)[O-])c1	DAX1 inh-2 4.4
C[C@@H]1CN([C@H](C)CO)C(=O)CCCn2cc(nn2)CO[C@H]1CN(C)C(=O)Nc1cccc(Oc2ccccn2)c1	DAX1 inh-2 6.3
CCc1ccc(/C(C)=N/NC(=O)c2c[nH]c3ccccc23)s1	hcDAF-12 act 6.5, ssDAF12 agonist 1.1
COc1ccc2c(C(c3ccccc3O)C3CCCN3S(=O)(=O)c3ccc(C)cc3)cn(C)c2c1 (centres undefined)	none (no result: DAX1 inh-2)
CC(C)c1ccccc1NC(=O)[C@@H]1CCCN1S(=O)(=O)c1cccc2cccnc12	none (no result: DAX1 inh-1, DAX1 inh-2)
O=C(NCCCNC1CCCCC1)c1ccc(/C=N/O)nc1	ssDAF12 agonist 1.5
COc1ccc2nc(/C(C#N)=C\c3ccc(C(=O)O)cc3)[nH]c2c1	hgDAF-12 ag 12.8
Cc1ccc(CSc2nnc(-c3ccc(NS(=O)(=O)c4ccccc4)cc3)o2)cc1	ssDAF12 agonist 1.7
CCOc1cc(/C=N/Nc2cccc(C(=O)O)c2)ccc1OC(=O)c1ccccc1	ssDAF12 agonist 1.1
COc1cc(NC(=O)c2ccccc2)c(OC)cc1Cl	hcDAF-12 act 5.8
CSc1nc(N)nc(N(C)C)n1	none
CN=c1scc(C)n1/N=C/c1ccc2c(c1)OCO2	hcDAF-12 act 9.6, hgDAF-12 ag 11, DAX1 inh-1 5.6
CCCN(CC1CC1)C(=O)CSc1nnc(-c2ccncc2)n1-c1ccc(OC)cc1	none (no result: DAX1 inh-2)
COCCNc1nc(Oc2ccc(CC(=O)OC)cc2)c2sc(-c3ccccc3)cc2n1	DAX1 inh-1 3.8 (no result: DAX1 inh-2)
Cc1ccc2nc(SCC(=O)c3ccc4c(c3)OCO4)[nH]c2c1	none

Screening data as filed in PubChem BioAssay.
